Test results: PubChem BioAssay (NCI)
About 79,000 compounds went through this panel and 15% of them were active in at least one assay; those are over-represented in the sample as a whole. The source made the active and inactive calls. Rule as the data show it: active = growth inhibition above about 70%; inactive = the rest.

test: NCI Yeast Anticancer Drug Screen. Data for the rad50 strain (AID 155);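 also: 0% = growth of vehicle-only cultures of the same strain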; details: S. cerevisiae rad50 strain growth inhibition; at 50.0 µM; hits give high values
Outline: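 Relative growth inhibition (compound vs vehicle) was measured in yeast with a defined repair-gene alteration.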

Row | Structure (SMILES) | growth inhibition
1 | O=C1NC(C2CC3C=CC2C3)Nc2ccccc21 (stereo not drawn) | 6.75% (inactive)
2 | O=C(O)C1=C(C2CCCCC2)C(=O)c2ccccc21 | 7.75% (inactive)
3 | O=C1OC(c2ccccc2)=N/C1=C/c1cccs1 | 6.85% (inactive)
4 | Cc1ccc(CNc2cc(C)ccn2)cc1 | 42.9% (inactive)
5 | CCOC(=O)c1sc(N)nc1-c1ccccc1 | 10.7% (inactive)
6 | C=CN1C(=O)N(C=C)C(C)(CC(C)C)C1=O (stereo not drawn) | 3.6% (inactive)
7 | Fc1ccc(P(c2ccc(F)cc2)c2ccc(F)cc2)cc1 | 41.4% (inactive)
8 | O=C1OC(=O)C2C1OC1C(=O)OC(=O)C12 (stereo not drawn) | -35.6% (inactive)
9 | Cc1cccc(NNC(=S)Nc2ccccc2)c1 | 18.1% (inactive)
10 | Oc1ccccc1C=Nc1ccccc1C(F)(F)F | -7.3% (inactive)
11 | Cn1/c(=N/Sc2nnnn2-c2ccccc2)sc2ccccc21 | 13.6% (inactive)
12 | COc1ccc(-c2cc(=O)c3c(ccc4ccccc43)o2)cc1 | 21.6% (inactive)
13 | Cc1ccc(NCN2C(=O)c3ccccc3C2=O)cc1Cl | 20.1% (inactive)
14 | CCN(CC)C(C(=O)Nc1ccccc1)C(=O)Nc1ccccc1 | 3.7% (inactive)
15 | COc1ccc2c(c1C)CN1CCc3cc4c(cc3C1=C2)OCO4 | 23.1% (inactive)
16 | CC1CCN(c2ccc([N+](=O)[O-])cc2)CC1 | -17.6% (inactive)
17 | N#CC1(c2ccc(Cl)cc2)CCCC1 | -15.3% (inactive)
18 | CCOC(=O)C(C#N)C(C(C)=O)C(=O)OCC (stereo not drawn) | 9.15% (inactive)
19 | ClCCOC(OCCCl)OCCCl | -7.4% (inactive)

test: NCI Yeast Anticancer Drug Screen. Data for the mec2-1 strain (AID 157); details: S. cerevisiae mec2-1 strain, at 50.0 µM, hits give high values
Outline: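 Test agents were screened against the mec2-1 yeast strain, with defined DNA repair or cell cycle alteration. Growth was scored as inhibition against vehicle-only controls.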

Row | Structure (SMILES) | growth inhibition
20 | CCCCCCCC/C=C\CCCCCCCCOC(N)=O | -26.8% (inactive)
21 | CS(=O)(=O)c1ccc(NN)c([N+](=O)[O-])c1 (tested in a mixture with another compound) | -46.8% (inactive)
22 | NC(CCC(=O)OCc1ccccc1)C(=O)OCc1ccccc1 (stereo not drawn) | -14.3% (inactive)
23 | O=C(O)c1cc(N=Nc2ccccc2)ccc1O | -12.7% (inactive)
24 | CN1C(=S)c2ccccc2S1(=O)=O | -14.4% (inactive)
25 | O=C(/C=N/O)Nc1cc(Cl)ccc1Cl | 15.4% (inactive)
26 | CC1=NOC(=O)C1C(C)(C)C1C(=O)ON=C1C (stereo not drawn) | -0.7% (inactive)
27 | O=C(CCc1ccc(O)cc1)N/N=C/c1cc(Br)ccc1O | -38.4% (inactive)
28 | Nc1ccc(I)cc1Cl | 4.5% (inactive)
29 | O=C1Nc2ccccc2CCc2ccccc21 | -34.3% (inactive)
30 | Cc1ccc(-c2noc(CC(=O)c3ccc([N+](=O)[O-])cc3)n2)cc1 | 5.85% (inactive)
31 | S=C1SCN(Cc2ccccc2)CN1Cc1ccccc1 | -26.1% (inactive)
32 | COc1ccc(C(=O)CC2CCCC(CC(=O)c3ccc(OC)cc3)N2C)cc1 (stereo not drawn) | -6.05% (inactive)
33 | CCOc1ccc(N=c2ssc(SC)c2-c2ccccc2)cc1 | -10.8% (inactive)
34 | N#C/C(=C/c1ccc(O)c(O)c1)C(N)=O | -4.15% (inactive)
35 | COc1ccc(-c2cc(=O)c3c(O)cccc3o2)cc1 | -37.1% (inactive)
36 | Cc1ccc(N2C(=O)CC(Sc3ccccc3N)C2=O)cc1Cl (stereo not drawn) | -35.6% (inactive)
37 | NC(=O)C(=O)N/N=C/c1ccc2c(c1)CCC2 | -10.9% (inactive)
38 | O=C1NC(C2CC3C=CC2C3)Nc2ccccc21 (stereo not drawn) | 0.8% (inactive)

Row | Structure (SMILES) | growth inhibition
39 | O=C(O)C1=C(C2CCCCC2)C(=O)c2ccccc21 | -15.8% (inactive)
40 | O=C1OC(c2ccccc2)=N/C1=C/c1cccs1 | -23.1% (inactive)
41 | Cc1ccc(CNc2cc(C)ccn2)cc1 | 23.9% (inactive)
42 | CCOC(=O)c1sc(N)nc1-c1ccccc1 | 4% (inactive)
43 | C=CN1C(=O)N(C=C)C(C)(CC(C)C)C1=O (stereo not drawn) | -5.55% (inactive)
44 | Fc1ccc(P(c2ccc(F)cc2)c2ccc(F)cc2)cc1 | 9.6% (inactive)
45 | O=C1OC(=O)C2C1OC1C(=O)OC(=O)C12 (stereo not drawn) | -33.1% (inactive)
46 | Cc1cccc(NNC(=S)Nc2ccccc2)c1 | -14.8% (inactive)
47 | Oc1ccccc1C=Nc1ccccc1C(F)(F)F | -19.9% (inactive)
48 | Cn1/c(=N/Sc2nnnn2-c2ccccc2)sc2ccccc21 | -13.9% (inactive)
49 | COc1ccc(-c2cc(=O)c3c(ccc4ccccc43)o2)cc1 | 3.4% (inactive)
50 | Cc1ccc(NCN2C(=O)c3ccccc3C2=O)cc1Cl | -5.55% (inactive)
51 | CCN(CC)C(C(=O)Nc1ccccc1)C(=O)Nc1ccccc1 | 2.8% (inactive)
52 | COc1ccc2c(c1C)CN1CCc3cc4c(cc3C1=C2)OCO4 | 17.4% (inactive)
53 | CC1CCN(c2ccc([N+](=O)[O-])cc2)CC1 | -29.9% (inactive)
54 | N#CC1(c2ccc(Cl)cc2)CCCC1 | -44% (inactive)
55 | CCOC(=O)C(C#N)C(C(C)=O)C(=O)OCC (stereo not drawn) | -1.45% (inactive)
56 | ClCCOC(OCCCl)OCCCl | -28.3% (inactive)

test: NCI Yeast Anticancer Drug Screen. Data for the mlh1 rad18 strain (AID 175); details: S. cerevisiae mlh1 rad18 strain growth inhibition; at 50.0 µM; hits give high values
Outline: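 In this whole-cell yeast screen, a strain with altered DNA damage repair is challenged with compound, and its growth is measured against matched vehicle-treated controls.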

Row | Structure (SMILES) | growth inhibition
57 | CCCCCCCC/C=C\CCCCCCCCOC(N)=O | -17.1% (inactive)
58 | CS(=O)(=O)c1ccc(NN)c([N+](=O)[O-])c1 (tested in a mixture with another compound) | -39.1% (inactive)
59 | NC(CCC(=O)OCc1ccccc1)C(=O)OCc1ccccc1 (stereo not drawn) | 9.25% (inactive)
60 | O=C(O)c1cc(N=Nc2ccccc2)ccc1O | -23.8% (inactive)
61 | CN1C(=S)c2ccccc2S1(=O)=O | 24.2% (inactive)
62 | O=C(/C=N/O)Nc1cc(Cl)ccc1Cl | 17.3% (inactive)
63 | CC1=NOC(=O)C1C(C)(C)C1C(=O)ON=C1C (stereo not drawn) | -18.4% (inactive)
64 | O=C(CCc1ccc(O)cc1)N/N=C/c1cc(Br)ccc1O | -20.6% (inactive)
65 | Nc1ccc(I)cc1Cl | 24.4% (inactive)
66 | O=C1Nc2ccccc2CCc2ccccc21 | -7.2% (inactive)
67 | Cc1ccc(-c2noc(CC(=O)c3ccc([N+](=O)[O-])cc3)n2)cc1 | 38.8% (inactive)
68 | S=C1SCN(Cc2ccccc2)CN1Cc1ccccc1 | -13.3% (inactive)
69 | COc1ccc(C(=O)CC2CCCC(CC(=O)c3ccc(OC)cc3)N2C)cc1 (stereo not drawn) | 30.4% (inactive)
70 | CCOc1ccc(N=c2ssc(SC)c2-c2ccccc2)cc1 | 20.5% (inactive)
71 | N#C/C(=C/c1ccc(O)c(O)c1)C(N)=O | 17.1% (inactive)
72 | COc1ccc(-c2cc(=O)c3c(O)cccc3o2)cc1 | -1.35% (inactive)
73 | Cc1ccc(N2C(=O)CC(Sc3ccccc3N)C2=O)cc1Cl (stereo not drawn) | -11.9% (inactive)
74 | NC(=O)C(=O)N/N=C/c1ccc2c(c1)CCC2 | 8.3% (inactive)
75 | O=C1NC(C2CC3C=CC2C3)Nc2ccccc21 (stereo not drawn) | 2.7% (inactive)

Row | Structure (SMILES) | growth inhibition
76 | O=C(O)C1=C(C2CCCCC2)C(=O)c2ccccc21 | 20.9% (inactive)
77 | O=C1OC(c2ccccc2)=N/C1=C/c1cccs1 | -24.8% (inactive)
78 | Cc1ccc(CNc2cc(C)ccn2)cc1 | 26.9% (inactive)
79 | CCOC(=O)c1sc(N)nc1-c1ccccc1 | 24.6% (inactive)
80 | C=CN1C(=O)N(C=C)C(C)(CC(C)C)C1=O (stereo not drawn) | 15.8% (inactive)
81 | Fc1ccc(P(c2ccc(F)cc2)c2ccc(F)cc2)cc1 | 19.1% (inactive)
82 | O=C1OC(=O)C2C1OC1C(=O)OC(=O)C12 (stereo not drawn) | -28.1% (inactive)
83 | Cc1cccc(NNC(=S)Nc2ccccc2)c1 | 5.05% (inactive)
84 | Oc1ccccc1C=Nc1ccccc1C(F)(F)F | 25.2% (inactive)
85 | Cn1/c(=N/Sc2nnnn2-c2ccccc2)sc2ccccc21 | 29.9% (inactive)
86 | COc1ccc(-c2cc(=O)c3c(ccc4ccccc43)o2)cc1 | 7% (inactive)
87 | Cc1ccc(NCN2C(=O)c3ccccc3C2=O)cc1Cl | 28.3% (inactive)
88 | CCN(CC)C(C(=O)Nc1ccccc1)C(=O)Nc1ccccc1 | -4.9% (inactive)
89 | COc1ccc2c(c1C)CN1CCc3cc4c(cc3C1=C2)OCO4 | 61.1% (inactive)
90 | CC1CCN(c2ccc([N+](=O)[O-])cc2)CC1 | -9.05% (inactive)
91 | N#CC1(c2ccc(Cl)cc2)CCCC1 | -14.8% (inactive)
92 | CCOC(=O)C(C#N)C(C(C)=O)C(=O)OCC (stereo not drawn) | 31.4% (inactive)
93 | ClCCOC(OCCCl)OCCCl | 4.85% (inactive)
